Test: HepG2 liver cancer cell viability effects, profiling panel, resazurin fluorescence, 24 h, PK04 Diversity Set (AID 1172); also: test concentration not given here
Conditions: higher = more signal

| Structure (SMILES) | z-score |
| --- | --- |
| COCCOC(=O)N1C(=O)[C@@]2(c3cc(C#Cc4ccc(OC)cc4)ccc31)[C@H](c1ccc(OCCO)cc1)N1[C@H](c3ccccc3)[C@H](c3ccccc3)OC(=O)[C@H]1[C@@H]2C(=O)NC[C@H](O)c1ccccc1 | -0.234 |
| CC1CC/C=C\[C@H]2OC34C=CCN(Cc5ccccc5)C(=O)[C@H]3N(CCCCCCO)C(=O)[C@@H]4C2C(=O)O1 (stereo partly specified) | 0.279 |
| [N-]=[N+]=Nc1ccccc1[C@@H]1OC(c2ccc(OCCCO)cc2)=N[C@]1(CCS(=O)(=O)c1ccccc1)C(=O)NCC(O)CO (stereo partly specified) | 0.396 |
| COC(=O)[C@@]1(Cc2ccccc2)[C@H]2c3cc(C(=O)N(C)C)n(CCSC(=N)N)c3C[C@H]2CN1C(=O)c1ccccc1 | -0.436 |
| CC(C)[Si](C#CCCc1ccccc1)(O[C@H](c1ccccc1)c1cn(Cc2ccccc2)nn1)C(C)C | 1.5 |
| O=C(NCc1ccc(F)cc1)[C@H]1C[C@H]2C(=O)N3CCC[C@H]3C(=O)N2[C@H]1c1ccc(O)cc1 | -0.388 |
| COC(=O)[C@]1(Cc2ccccc2)N=C(c2ccc(OCCCO)cc2)O[C@@H]1c1ccccc1CN=[N+]=[N-] | -4.19 |
| CC(C)C[C@@H]1NC(=O)[C@@H]2C[C@H](C(=O)NCCCCCCNC(=O)CS)[C@H](c3cccc(OCCO)c3)N2C1=O | -0.889 |
| O=C1O[C@@H](c2ccccc2)[C@@H](c2ccccc2)N2[C@@H](c3ccc(OCCO)cc3)[C@]3(C(=O)Nc4ccc(C#CCCO)cc43)[C@@H](C(=O)O)[C@H]12 | -0.0464 |
| CCCC[C@H]1C[C@@H]1[C@@H]1N(C(C)=O)[C@H](c2cccc(OC)c2)CC12CC2 | 0.527 |
| C=C(COC)/C(=C/C[C@@H](OC(C)=O)c1ccccc1OCCO)c1cnc2ccccc2c1 | -1.15 |
| CN(C)CCCNC(=O)[C@@]1(C)c2ccccc2C(=O)N(Cc2ccc(OC(F)(F)F)cc2)[C@H]1c1ccc(CO)cc1 | -0.732 |
| C=CC[C@]1(C(=O)NCC(O)CO)COC(c2ccc(OCCCO)cc2)=N1 (stereo partly specified) | -0.25 |
| C=CCC(OC(C)=O)[C@@H]1[C@@H](N(Cc2cccc3ccccc23)C(=O)c2ccc(-c3ccccc3)cc2)c2cc(OCCCO)ccc2N1C(=O)Cc1ccc2ccccc2c1 (stereo partly specified) | 0.236 |
| CCCCCC1=C2CNC(CC(C)C)(C(=O)OC)C=C2C(C)C1=O (stereo unspecified) | -0.97 |
| CN1C(=O)[C@@H]2[C@@H](CC(COc3ccccc3)=C3[C@@H](CCc4ccccc4)OB(O)C[C@@H]32)C1=O | -0.418 |
| COC(=O)[C@@]1(Cc2ccc(OC)cc2)[C@H]2c3cc(C(=O)N4CCCC4)n(Cc4ccc(C(F)(F)F)nc4)c3C[C@H]2CN1C(=O)c1ccccc1 | -0.35 |
| C=CCC(OC(C)=O)[C@@H]1[C@@H](N(Cc2cc3ccccc3o2)C(=O)Cc2ccc(OC)cc2)c2cc(OCCCO)ccc2N1C(=O)c1ccc2ccccc2n1 (stereo partly specified) | -1.11 |

| Structure (SMILES) | z-score |
| --- | --- |
| [N-]=[N+]=Nc1ccccc1[C@@H]1OC(c2ccc(OCCCO)cc2)=N[C@]1(Cc1ccccc1)C(=O)NCCN1CCOCC1 | -0.158 |
| COc1ccc(C(=O)Nc2cccc(CN3C(=O)[C@]4(O[C@H](CC(=O)N5Cc6ccccc6C[C@H]5CO)[C@@H]([Si](C)(C)c5ccc(OC)cc5)[C@@H]4C)c4ccccc43)c2)cc1 | 0.256 |
| C=CCN1C(=O)[C@@]2(O[C@@H](CCn3cc([C@H](O)c4ccccc4)nn3)[C@H]([Si](C)(C)c3ccc(OC)cc3)[C@H]2C)c2cc(N3C(=O)c4cccc5cccc3c45)ccc21 | -1.36 |
| CC(C)(C)N1CC=CC23O[C@@H]4/C=C\CCCOC(=O)C4[C@H]2C(=O)N(CCCCCO)[C@@H]3C1=O (stereo partly specified) | -0.144 |
| CN(C)CCCC[C@@H]1NC(=O)[C@@H]2C[C@H](C(=O)NCCCCCCNC(=O)CS)[C@H](c3ccc(O)cc3)N2C1=O | 0.155 |
| CC1CC/C=C\[C@H]2OC34C=CCN(CCN5CCOCC5)C(=O)[C@H]3N(CCCO)C(=O)[C@@H]4C2C(=O)O1 (stereo partly specified) | -0.505 |
| COc1ccccc1CN1C(=O)c2ccccc2[C@](Cc2ccccc2I)(C(=O)NCC(C)C)[C@@H]1c1ccc(CO)cc1 | 0.52 |
| COCC(=C=CC[C@H](O)c1ccccc1OCCO)C[C@H](O)COCc1ccccc1 | 0.0129 |
| O=C(NC1CC1)[C@@H]1c2ccccc2C(=O)N(Cc2ccc(OC(F)(F)F)cc2)[C@H]1c1ccc(CO)cc1 | 1.26 |
| O=C1C2C=CC(C(O)c3c(F)cccc3Cl)N(Nc3ccc([N+](=O)[O-])cc3)C2C(=O)N1c1ccccc1 (stereo unspecified) | -0.0492 |
| C[C@@H]1NC(=O)C([C@@H](C)OCc2ccccc2)NC(=O)[C@@]23C(=O)N[C@@H](Cc4ccccc4)C2[C@H](C)[C@@]2(C)O[C@H]2C3/C=C/C/C=C\CNC1=O (stereo partly specified) | -0.847 |
| CC1CC/C=C\[C@H]2OC34C=CCN(c5ccc(Cl)cc5)C(=O)[C@H]3N(CCCCCCO)C(=O)[C@]4(C)C2C(=O)O1 (stereo partly specified) | 0.25 |
| CC1=C([C@H](O)CCc2ccccc2)[C@H](CO)n2c(=O)n(-c3ccccc3)c(=O)n2C1 | 0.331 |
| CCOC(=O)C[C@H]1[C@H](OC(=O)Cc2ccc3c(c2)OCO3)[C@@H](NC(=O)Cc2ccc(OC)cc2)c2cc(OCCCO)ccc2N1C(=O)Cc1ccc(OC)cc1 | -0.354 |
| COc1ccc(C(O)C2C=CC3C(=O)NC(=O)C3N2Nc2ccc(Cl)cc2Cl)c2ccccc12 (stereo unspecified) | -2.19 |
| C=C1C(=O)C=C2CN(C(=O)c3ccccc3)[C@@](Cc3ccc(OC)cc3)(C(=O)OC)[C@@H]12 | -0.187 |
| COC(=O)[C@@]1(Cc2ccccc2)[C@H]2c3cc(C(=O)N(C)C)n(Cc4ccc(S(C)(=O)=O)cc4)c3C[C@H]2CN1C(=O)c1ccccc1 | -1.17 |
| CCCNC(=O)[C@@]1(c2ccc([N+](=O)[O-])cc2)CC(=O)N(C(C)C)[C@@H]1c1ccc(CO)cc1 | 0.0889 |

Source: PubChem BioAssay
